# KCNQ2 pot = enhances the rat KCNQ2 potassium channel; O88943; B-score at 10 µM; CHO-K1 KCNQ2, FluxOR thallium flux fluorescence; hits give high values; AID 2239; 310,000 compounds, 0.54% hits;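 active means fluorescence ratio B-score at least 3 SD of library B-scores, with initial fluorescence B-score within 3 of them, cut at about 5.3 in these data; same plate scores as AID 2156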;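 further: B-score of peak minus minimum over baseline fluorescence ratio after K+ and Tl+ stimulus; positive B-score means potentiation of KCNQ2 with more thallium influx and brighter signal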
# Target sequence (O88943 whole entry, looked up): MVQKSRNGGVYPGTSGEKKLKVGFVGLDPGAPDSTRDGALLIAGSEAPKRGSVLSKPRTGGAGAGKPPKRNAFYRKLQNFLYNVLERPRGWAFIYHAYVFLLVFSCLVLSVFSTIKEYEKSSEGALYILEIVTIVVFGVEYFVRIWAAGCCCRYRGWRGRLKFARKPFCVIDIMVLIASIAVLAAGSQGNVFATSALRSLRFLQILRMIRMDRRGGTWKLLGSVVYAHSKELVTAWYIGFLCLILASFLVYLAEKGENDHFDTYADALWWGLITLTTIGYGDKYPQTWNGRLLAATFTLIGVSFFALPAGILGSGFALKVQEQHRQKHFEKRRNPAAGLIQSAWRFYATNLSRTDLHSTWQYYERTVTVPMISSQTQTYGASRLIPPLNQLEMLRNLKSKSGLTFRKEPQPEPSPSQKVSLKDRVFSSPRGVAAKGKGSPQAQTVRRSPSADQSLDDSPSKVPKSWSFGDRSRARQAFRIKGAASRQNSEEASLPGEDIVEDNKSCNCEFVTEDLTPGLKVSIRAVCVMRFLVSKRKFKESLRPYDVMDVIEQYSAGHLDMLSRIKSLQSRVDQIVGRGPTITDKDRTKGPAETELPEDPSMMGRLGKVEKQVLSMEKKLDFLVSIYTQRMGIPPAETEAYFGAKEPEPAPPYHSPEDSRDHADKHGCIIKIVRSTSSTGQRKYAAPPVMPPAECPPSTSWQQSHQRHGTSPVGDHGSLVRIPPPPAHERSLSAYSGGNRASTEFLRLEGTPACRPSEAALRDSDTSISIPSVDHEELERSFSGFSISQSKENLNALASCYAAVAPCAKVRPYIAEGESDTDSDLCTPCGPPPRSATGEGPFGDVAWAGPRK
# KCNQ2 inh = inhibitors of rat KCNQ2 potassium channel | O88943 | CHO-K1 KCNQ2, FluxOR thallium flux, 20 min; hits give low values | B-score at 10 µM | 310,000 compounds, 1.1% hits | AID 2156;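 active means fluorescence ratio B-score at most minus 3 library SDs, with starting brightness B-score within 2 library SDs, cut at about -5.5 in these data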
# Kir21 conf inh = confirmation of mouse Kir2.1 potassium channel inhibitors; shares compounds with KCNQ2 pot; Kir2.1-expressing cells, FluxOR thallium flux fluorescence; hits give low values; Tl flux remaining, % of negative control (hits give low values), % at 10 µM; 2,300 compounds, 41% hits; AID 2032;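 active means Primary-screen hit whose thallium flux fell at least 3 control SD below untreated wells in both duplicates, with normal baseline fluorescence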
# HEK293 Tl flux = counter-screen for Kir2.1 inhibitors: effect in parental HEK293 cells; FluxOR thallium flux fluorescence; 0% = unstimulated blank wells; 2,300 compounds, 19% hits; shares compounds with KCNQ2 pot; FluxOR signal as % of negative control (100 = no effect), % at 10 µM;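 active means dye signal at least 3 control SD above or below untreated wells in both duplicates, raw fluorescence within 3, either direction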;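 further: percent is based on the flux ratio of peak minus minimum fluorescence over baseline F0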
# CHO-K1 Tl ctr = parental CHO-K1 activity in KCNQ2 potentiator counter-screen | shares compounds with KCNQ2 pot | AID 2282 | activity increase over 3SD of controls, % at 10 µM | parental CHO-K1 cells, FluxOR thallium flux fluorescence; zero = vehicle mean+3SD, 100% = vehicle-minus-blank window | 1,200 compounds, 43% hits;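 active means signal rise of at least 3 SD above the untreated control mean, in both duplicate wells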;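 further: counter screen of KCNQ2 potentiator hits so any rise reflects channel-independent effects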
# KCNQ1 sel pot = selectivity of KCNQ2 potentiators: effect on human KCNQ1; 1,200 compounds, 28% hits; activation over 3SD threshold, % at 10 µM; AID 2283; shares compounds with KCNQ2 pot; CHO KCNQ1 stable, FluxOR thallium flux fluorescence; beyond 3SD, as % of vehicle-control signal;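 active means fluorescence ratio rise of at least 3 SD of vehicle wells above their mean, in both replicate wells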
# KCNQ2 pot conf = rat KCNQ2 channel potentiator confirmation; shares compounds with KCNQ2 pot; CHO-KCNQ2 cells, FluxOR thallium flux fluorescence; potentiation, less the hit threshold, % at 10 µM; 1,200 compounds, 68% hits;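 active means fluorescence ratio rising 3 SD or more over the vehicle control mean in both replicates, plus primary screen hit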;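 further: peak minus minimum thallium fluorescence divided by baseline after K/Tl stimulus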
# Kir21 spec = tests whether KCNQ2 potentiators also affect mouse Kir2.1; shares compounds with KCNQ2 pot; HEK293 Kir2.1, FluxOR thallium flux fluorescence; activity over 3SD threshold, % at 10 µM; 1,200 compounds, 2% hits;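 active means fluorescence ratio rise of at least 3 SD above the vehicle-control mean, seen in both replicates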
# KCNQ2 W236L pot = potentiates the retigabine-insensitive rat KCNQ2 W236L mutant channel | current increase over 3SD of negative controls (%), hits give high values, % at 25 µM | 940 compounds, 10% hits | CHO KCNQ2-W236L, automated patch clamp current | shares compounds with KCNQ2 pot | AID 2558;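 active means current increase at least 3 SD of the untreated controls above them in both duplicate recordings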
# Numbers stand for hits; - = inactive; . = no result given. This is a sample that favours compounds with a hit; in the whole collection about 1.6% have one here.
SMILES,KCNQ2 pot,KCNQ2 inh,Kir21 conf inh,HEK293 Tl flux,others
N#Cc1ccc(OCC(=O)N2CCN(Cc3ccc4c(c3)OCO4)CC2)cc1,.,-,.,.,
Cc1nc2ccccc2c(=O)n1-c1cc([N+](=O)[O-])cc([N+](=O)[O-])c1,-,-,.,.,
Cc1c2cnn(CC(=O)N3CCC4(CC3)OCCO4)c(=O)c2c(C)n1Cc1ccc(F)cc1,-,-,.,.,
Cc1cc(C)n(-c2ccc(NN=C(C#N)C#N)cc2)n1,.,-,.,.,
COc1cc(CN2CCCC(C(=O)c3sccc3C)C2)cc(OC)c1O (stereo not drawn),-,-,.,.,
CC(C(=O)c1c[nH]c2ccccc12)N1CCSCC1 (stereo not drawn),.,-,.,.,
CCOC(C[n+]1c(-c2ccccc2)cc(C)cc1-c1ccccc1)OCC,-,-,.,.,
COc1cccc(C(=O)C2CCCN(Cc3ccc(F)cc3)C2)c1 (stereo not drawn),-,-,.,.,
C=CCn1c(O)c(C(C)=NCCc2ccccc2)c(=O)[nH]c1=O,.,-,.,.,
COc1ccc(CN2CCCC(C(=O)c3ccc(Cl)cc3)C2)c(O)c1 (stereo not drawn),.,-,68%,-,
Cc1ccc(-c2nn(Cc3ccccc3)cc2C=O)cc1,.,-,.,.,
Cc1cc(-c2ccccc2)cc(-c2ccccc2)[n+]1CCc1ccccc1,-,-5.7,45%,-,
COc1cccc(CNCCc2ccccc2)c1OC,-,-,.,.,
COc1ccc(Br)cc1CNCCc1ccc2c(c1)OCO2,.,-,.,.,
Clc1ccc(CNCCc2ccc3c(c2)OCO3)cc1,.,-,28%,-,
CC1CCN(c2cc(Br)c([N+](=O)[O-])cc2F)CC1,-,-,.,.,
CN(CCc1ccccc1)Cc1ccccc1[N+](=O)[O-],.,-,.,.,
COc1ccc(CNCCc2ccc3c(c2)OCO3)cc1Br,.,-,16%,-,
COc1ccc2ccccc2c1CNCCc1ccccc1,.,-,38%,-,
C[n+]1c(-c2ccccc2)cc(-c2ccc(O)cc2)cc1-c1ccccc1,-,-,.,.,
Nc1ccc(CCN2CCN(c3cccc(C(F)(F)F)c3)CC2)cc1,-,-,.,.,
CN[C@@H]1C[C@@H](c2ccc(Cl)c(Cl)c2)c2ccccc21,.,-,28%,-,
O=c1[nH]c(=S)n(C2CCCCC2)c(O)c1/C=N/N1CCOCC1,.,-,.,.,
Fc1ccc(C[n+]2c(-c3ccccc3)cc(-c3ccccc3)cc2-c2ccccc2)cc1,-,-6.3,24%,-,
COc1ccc(-[n+]2c(-c3ccccc3)cc(-c3ccccc3)cc2-c2ccccc2)cc1,-,-8.4,26%,-,
SMILES,KCNQ2 pot,KCNQ2 inh,Kir21 conf inh,HEK293 Tl flux,others
Clc1ccc(C[n+]2c(-c3ccccc3)cc(-c3ccccc3)cc2-c2ccccc2)cc1,-,-7.2,17%,-,
CCOc1ccc(N2C(=O)NC(=O)/C(=C\c3ccccc3[N+](=O)[O-])C2=O)cc1,-,-,.,.,
COc1ccc(CN2CCCC(C(=O)c3sccc3C)C2)cc1O (stereo not drawn),-,-,56%,-,
COc1ccc(CN2CCN(Cc3ccccc3OC)CC2)cc1,.,-,.,.,
CCCCCCC(=O)N/N=C/c1c(O)n(C(C)CC)c(=S)[nH]c1=O (stereo not drawn),.,-,.,.,
COc1cc(CN2CC3CC(C2)c2cccc(=O)n2C3)cc(OC)c1OC (stereo not drawn),-,-,.,.,
N#CC(C#N)=NNc1ccc(-n2ccc(C(F)(F)F)n2)cc1,-,-,60%,73%,
CC(=O)OC(C)(C)/C=C/C(=O)C(C)(O)C1[C@H](O)C[C@@]2(C)C3CC=C4C(CC[C@@H](O)C4(C)C)[C@]3(CO)C(=O)C[C@]12C (stereo partly drawn),7.1,-,-,-,CHO-K1 Tl ctr=-;KCNQ1 sel pot=-;KCNQ2 pot conf=9.0;Kir21 spec=-;KCNQ2 W236L pot=-
